Screen size: about 300,000 compounds; about 37,000 (12%) were called active. This is one part of a sample in which actives are shown more often than they occur. Cut-off read from the data, not from the text of the source: active = max response mostly above about 13% (no sharp cut-off); inactive = mostly below about 14%.
assay: Cycloheximide Counterscreen for Small Molecule Inhibitors of Shiga Toxin; details: cell reporter, cycloheximide protein synthesis inhibition counterscreen; stronger effect = higher value; note: read at 38.3 µM for the half of the compounds with a filed dose; 0% is about no effect

Row | Compound | max response
1 | O=C(CCN1CCCO1)N1CCCC(N2CCN(c3cccc(C(F)(F)F)c3)CC2)C1 (stereo not drawn) | 7.08% (inactive)
2 | CCCCC1(C(=O)OCC)NC(c2ccc(O)cc2)C2C(=O)N(c3ccccc3)C(=O)C21 (stereo not drawn) | -1.77% (inactive)
3 | O=C(Nn1c(-c2ccccc2)nc2ccccc2c1=O)c1ccc([N+](=O)[O-])cc1 | 1.01% (inactive)
4 | Cc1ccc(NS(=O)(=O)c2ccc3c(c2)oc(=O)n3C)c(C)c1 | 0.896% (inactive)
5 | COc1ccc(C(=O)NC(=S)NNC(=O)CCc2ccccc2)cc1 | 10.3% (inactive)
6 | COc1ccc(Nc2nc(=O)[nH]nc2C)cc1 | -2.63% (inactive)
7 | CC1CCC(NC(=O)c2ccc(N3CCCC3=O)cc2)CC1 (stereo not drawn) | 40.8% (active)
8 | O=C(CSc1nc(Nc2ccccc2)nc(N2CCOCC2)n1)Nc1cc(Cl)ccc1O | 7.58% (inactive)
9 | CCN(CC(=O)Nc1ccc(Cl)c(S(=O)(=O)N(C)C)c1)Cc1nc2ccccc2c(=O)[nH]1 | -3.17% (inactive)
10 | Cc1cc(C)n2nc(CNS(=O)(=O)c3c(F)c(F)c(F)c(F)c3F)nc2n1 | 1.02% (inactive)
11 | O=C1c2cccc(OCC(=O)N3N=C(c4cccs4)CC3c3ccc(F)cc3)c2CCN1Cc1ccccc1 (stereo not drawn) | 4.05% (inactive)
12 | O=C(CN1CCN(c2ccc(F)cc2)CC1)Nc1cccc(C(F)(F)F)c1 | 11.8% (inactive)
13 | COc1ccc(S(=O)(=O)N2CCN(c3ncnc4c(-c5ccccc5)nsc34)CC2)cc1 | -2.92% (inactive)
14 | Cc1ccnc2nc(C(=O)Nc3nnc(-c4ccccc4)o3)nn12 | 23.5% (active)
15 | CC1CN(C(=O)CCC(=O)NCCCN2CCC(Cc3ccccc3)CC2)c2cc(Cl)ccc2O1 (stereo not drawn) | -3.45% (inactive)
16 | O=C(NCc1cn2ccsc2n1)Nc1ccc(Cl)cc1 | 1.41% (inactive)
17 | O=C(Cn1cc(C(F)(F)F)ccc1=O)N/N=C/c1ccc(Cl)cc1Cl | -2% (inactive)
18 | Cc1cccc(C(=O)OCC(=O)Nc2sc3c(c2C#N)CCC3)c1 | -3.19% (inactive)
19 | Cc1ccc(C(=O)N2CCCC2)c(F)c1F | -2.63% (inactive)
20 | COC(=O)C1CCN(C(=O)c2ccc3oc(Cc4ccc(Cl)cc4)nc3c2)CC1 | -2.56% (inactive)
21 | O=C(Cn1cncn1)N/N=C/c1c2ccccc2cc2ccccc12 | 10.8% (inactive)
22 | Cc1csc2ncc(C(=O)N(Cc3ccccc3)c3ccccn3)c(=O)n12 | -6.72% (inactive)
23 | O=S(=O)(c1ccccc1)N(Cc1cccc(F)c1)c1ccccc1 | -0.496% (inactive)
24 | NC(=O)c1cc2ccccc2o/c1=N/NC(=O)c1cccc(F)c1 | 8.31% (inactive)

Row | Compound | max response
25 | O=S(=O)(Nc1cccc(-n2cnnn2)c1)c1cnc(Cl)c(Cl)c1 | 4.36% (inactive)
26 | CCOc1ccc(C(C(=O)NCCOC)N(CCOC)C(=O)CCC(=O)Nc2ccccn2)cc1 (stereo not drawn) | 1.47% (inactive)
27 | C=CCN(c1ccc(Cl)cc1)S(=O)(=O)c1cccc(C(=O)OCC(=O)N(C)C)c1 | -6.49% (inactive)
28 | O=C(CN(CC1CCCO1)C(=O)CNS(=O)(=O)c1ccc(Cl)cc1)NCc1ccccc1 (stereo not drawn) | -3.57% (inactive)
29 | CC(=O)Oc1ccc2c(=O)oc(-c3ccc([N+](=O)[O-])cc3)nc2c1 | 1.51% (inactive)
30 | O=C(Nc1nc(-c2ccc3c(c2)OCO3)cs1)c1ccncc1 | 21% (active)
31 | Cn1cnc([N+](=O)[O-])c1Sc1ccccc1 | -3.34% (inactive)
32 | O=c1cc(Cl)c2ccccc2n1-c1ccccc1 | -3.75% (inactive)
33 | CCCn1c(SCC(=O)c2ccc3c(c2)OCCO3)nnc1C(C)C | 15.2% (active)
34 | C=CCn1c(-c2ccccc2OCC)n[nH]c1=S | 5.03% (inactive)
35 | O=C(CSc1nnc2ccccn12)c1ccccc1 | 49.5% (active)
36 | CCN(CC)CCCNC(=S)N(CCO)Cc1cc2cc3c(cc2[nH]c1=O)OCO3 | -1.33% (inactive)
37 | Cc1ccc(OCCCC(=O)Nc2ccc(S(=O)(=O)Nc3cc(C)nc(C)n3)cc2)cc1 | -2.32% (inactive)
38 | O=C(CSc1ccc(-c2ccccc2)nn1)NCC1CCCO1 (stereo not drawn) | 8.54% (inactive)
39 | COc1cc(SC)ccc1C(=O)N(Cc1ccccc1)c1ccccc1 | -0.326% (inactive)
40 | O=C(COc1ccc(Cl)cc1Cl)N/N=C/c1ccccn1 | 13.4% (inactive)
41 | COCC1CCCN(Cc2nc(-c3ccc4c(c3)OCO4)no2)C1 (stereo not drawn) | 42.1% (active)
42 | Cc1ccc(NC(=O)OCCNC(=O)c2ccncc2)cc1 | 19.8% (active)
43 | C1=C(CCNc2ncnc3c2cnn3-c2ccccc2)CCCC1 | 34.6% (active)
44 | COc1cc(/C=N/n2c(C)n[nH]c2=S)ccc1OCc1ccccc1 | 25.8% (active)
45 | N#C/C(=C(/O)COC(=O)COc1ccc(Cl)cc1)c1nc2ccccc2[nH]1 | -7.7% (inactive)
46 | Cc1ccccc1NC(=O)CN1C(=O)N/C(=C\c2cccn2-c2cccc(C(=O)O)c2)C1=O | -9.3% (inactive)
47 | COc1ccc(-c2nn(-c3ccccc3)cc2/C=C2/SC(=S)N(CCCC(=O)O)C2=O)c(C)c1 | -2.33% (inactive)
48 | CCCOc1ccc(Cc2c(O)nc(SC)[nH]c2=O)cc1C | 1.31% (inactive)

Row | Compound | max response
49 | O=C(O)CC/C(=C\c1cc2c(cc1Br)OCO2)c1nc2ccccc2s1 | 0.661% (inactive)
50 | O=C(Nc1ccc(-n2ccnc2P(=O)(O)c2ccccc2)cc1)c1ccccc1Br | 2.05% (inactive)
51 | CC(=O)c1cc(CN2CCC(C(=O)Nc3cccc(-c4cscn4)c3)CC2)cs1 | 1.1% (inactive)
52 | C=CCN(N=Nc1cccc([N+](=O)[O-])c1)c1cccc([N+](=O)[O-])c1 | -2.01% (inactive)
53 | NS(=O)(=O)c1ccc(NC(=O)COC(=O)c2c3c(nc4ccccc24)/C(=C\c2ccc4c(c2)OCO4)CCC3)cc1 | 42.8% (active)
54 | Cc1ccc(C(C)C)c(OCCSc2nc3ccccc3n2CC(=O)O)c1 | -3.05% (inactive)
55 | CCOC(=O)C1CCCN(Cc2nc(N)nc(Nc3ccc(C)cc3)n2)C1 (stereo not drawn) | 0.836% (inactive)
56 | C[C@H](NC(=O)OC(C)(C)C)c1nnc(SCC(N)=O)o1 | 1.54% (inactive)
57 | CC1CN/C(=C\C(=O)c2ccc(Br)cc2)C(=O)N1 (stereo not drawn) | 106% (active)
58 | COc1ccc([N+](=O)[O-])cc1N(CC(O)CN(CC(C)C)CC(C)C)S(=O)(=O)c1ccc(C)cc1 (stereo not drawn) | 9.04% (inactive)
59 | CCC(=O)N1CCN(c2ccccc2NC(=O)COc2cccc(C)c2C)CC1 | -0.942% (inactive)
60 | CN(C(=O)c1ccccn1)c1nnc(-c2ccccn2)s1 | 68.8% (active)
61 | CNC(=O)c1nnc(Cc2ccc(Cl)cc2)o1 | 11.5% (inactive)
62 | COc1ccc(Cl)cc1CSc1ncn[nH]1 | 1.38% (inactive)
63 | O=C1NC(=Nc2ccc(Cl)cc2)SC1Cc1cccc(Cl)c1Cl (stereo not drawn) | -3.08% (inactive)
64 | CCC(CC)C(=O)N1CCN(c2cccc(C)c2C)CC1 | 4.17% (inactive)
65 | COc1cc(OC)cc(C(=O)OCC(=O)Nc2sccc2C(N)=O)c1 | 16.2% (active)
66 | C=CCn1c(SCc2c(C)noc2C)nc2sc3c(c2c1=O)CCC(C)C3 (stereo not drawn) | -3.64% (inactive)
67 | Clc1c(OCCCn2ccnc2)ccc2ccccc12 | 20.6% (active)
68 | Cc1ccc(Nc2ncnc3c2cnn3C)c(C)c1 | 1.06% (inactive)
69 | O=S(=O)(c1cc(Cl)ccc1Cl)N1CCN(Cc2ccco2)CC1 | -2.5% (inactive)
70 | O=C(CSc1cccc[n+]1[O-])NCCCc1ccccc1 | 10.3% (inactive)
71 | COc1ccc(NC(=O)c2cccc3c2C(=O)N(CC2CCCO2)C3)cc1OC (stereo not drawn) | 1.17% (inactive)
72 | CC1CN(C(=S)Nc2ccc(S(N)(=O)=O)cc2)CC(C)O1 (stereo not drawn) | -1.03% (inactive)

Row | Compound | max response
73 | COc1ccc2c(c1)c(C(=O)N/N=C/c1cccs1)c(C)n2C | -3.51% (inactive)
74 | CCNCCC(=O)N1c2ccccc2Sc2ccc(NC(=O)OCC)cc21 | -6.47% (inactive)
75 | O=C(C1CC(=O)N(C2CCCCC2)C1)N1CCN(c2ccccc2)CC1 (stereo not drawn) | -1.46% (inactive)
76 | CC(=O)c1cccc(NC(=O)CN2C(=O)c3cccnc3Oc3ccc(Cl)cc32)c1 | 8.12% (inactive)
77 | Cc1cc(Cl)c(S(=O)(=O)Nc2ccc3c(c2)OCCO3)cc1OCC(N)=O | 40.8% (active)
78 | Cc1ccc(Cl)cc1NC(=O)C1CCCN(c2cnccn2)C1 (stereo not drawn) | -5.58% (inactive)
79 | Cc1ccc(C(=O)Cn2cccn2)cc1 | 6.54% (inactive)
80 | COc1ccc(C)cc1S(=O)(=O)N1CCN(S(=O)(=O)c2cc(C(=O)O)ccc2C)CC1 | 1.26% (inactive)
81 | Cc1cc(C)c2oc(C(=O)Nc3ccc(S(=O)(=O)Nc4nccc(C)n4)cc3)cc(=O)c2c1 | 5.57% (inactive)
82 | Cc1ccccc1NCC(=O)N/N=C\c1ccc([N+](=O)[O-])s1 | 25.2% (inactive)
83 | COc1cccc(/C=N\Nc2nncc(-c3ccccc3)n2)c1 | 6.58% (inactive)
84 | COCc1cc(C(C)=O)ccc1OC | -7.85% (inactive)
85 | COc1ccc(CNC(=O)c2cc(=O)c3c(C)cc(C)cc3o2)cc1 | 10.1% (inactive)
86 | CCCCCCN=C(CC)c1c(O)n(CCCC)c(=O)[nH]c1=O | -2.56% (inactive)
87 | CCn1c2ccc(F)cc2c2nnc(SCCN3CCOCC3)nc21 | 8.52% (inactive)
88 | Cc1ccc(C(=O)O)cc1-c1ccc(/C=C2\SC(=O)N(CC(=O)Nc3ccc4c(c3)OCO4)C2=O)o1 | -2.31% (inactive)
89 | O=C(Nc1ccc(Cl)c(Cl)c1)N1CC=C(c2ccccc2)CC1 | 4.38% (inactive)
90 | Cc1ccc(-c2nn(-c3ccccc3)cc2/C=C2\SC(=S)N(CCCCCC(=O)O)C2=O)o1 | 1.36% (inactive)
91 | COc1ccc(C2Nc3ccccc3C(=O)N2c2ccc(Cl)cc2)cc1Cn1cc([N+](=O)[O-])cn1 (stereo not drawn) | 46.2% (active)
92 | Cc1cc(/C=C2\SC(=O)N(C)C2=O)c(C)n1-c1cccc(C(=O)O)c1 | 10.2% (inactive)
93 | CCc1ccc(CN(C)C(=O)CCc2nnc(-c3ccc(-c4ccccc4)cc3)o2)nc1 | 16.7% (active)

Source: PubChem BioAssay AID2314 (National Center for Advancing Translational Sciences (NCATS), 2010)
